# Data published in the supplement of paper PMC12632987.
# B1: GBRAPL2_54_7382 (protein)
# chain: AKKVRITIEFIVEGNEEELEKVKKVAKELSEELAKELKEKYGATSSISFEEENGVLTITIDVITDESAVDDVIDRALELKEEIEKKTGLKVSVVIGIEYL
# B2: GBRAPL2_54_7379 (protein)
# chain: MKIVEVEITYLATGNEEELKKVEEVAKKKVEEFKKELEEKYGAKTTTSVEIEDGVLSYTVTVITKEENLDEVIDKALEMAKEIEKETGVKVSVVIGTKEL
# B3: GBRAPL2_54_7375 (protein)
# chain: MKKVEIEIDYIVEGNEEELKKVREVLKKELEKMKKELEEKFNATVEVSEEYENGVLTVTVKVIVDEEHVDEVIDLALETAERVSKETGVKVNVVIGIKEL
# B4: GBRAPL2_54_7376 (protein)
# chain: MKKVEIEIDYIVEGDPAELARVEAVLKKELAEMEKTLKSKFNAKTTVSSEVEDGVLTTTVTVITDESHVDEVIDLALETAERVSAETGVKVSVVIGIKEL
# B5: GBRAPL2_54_7377 (protein)
# chain: MKKVEITIDYIVEGDEEELKRVREVLEKELEKMEKELKEKFNAKTEVSVEVEDGVLTVTVDVIVDEKDVDKVIDLALKTAEEVSKKTGVKVNVVIGIKEL
# B6: GBRAPL2_54_7381 (protein)
# chain: AKKVEIVADFIVEGTPEELAKVEKVATELSKKLAEELAAKYGATSTLSFEREDGVLLLTVTIVTDESAVDDVLDRLEELRDEIEKRTGVKVNLVIGIKEL
# B7: GBRAPL2_54_7385 (protein)
# chain: MTKVLVEIDFLVEGDEEELAEVEKVLLEEIEKMKKELKEKYGAEVTVEVEREDGRLLVTVTVLTPKEAVDDVIDLAEKMRDEVEAKTGVKVHVVIGIEEL
# B8: GBRAPL2_54_7378 (protein)
# chain: MKIVEVEVDYIAQGNDEELEKVEKVAKEELAKLTEELAKKYGAKTTTSVEREDGVLSVTLTVIVKESDLDAVIDLALETAKRIEEKTGVKVSVVIGTKEL
# B9: GBRAPL2_54_7380 (protein)
# chain: MKKVLITGEFIVEGDEESLEKVKKVAEEKSKELSEELKKKYGAESTISFEEEDGVLYITIDIITDEEAVDDVIDKLEELKKEIEKETGLKVSLVIGIEYL
# B10: GBRAPL2_54_7383 (protein)
# chain: AKKIEIEIDYIVEGDKESLEKVKKVFTELSKKMAEELKEKYGAETKIEFEEENGVLTGTITVITDESHVDEVIDRALELKKEIEKKTGLKVNVVIGIKEL
# B11: GBRAPL2_54_7373 (protein)
# chain: MTKVLIEATFIAEGTPEELAEVRKVALEELEKLKKELKEKFGAESKISSEEEDGVLSVTVEITTEKENLDEVLDLLEETRERIAERTGRPVSLVIGIKEL
# B12: GBRAPL2_54_7374 (protein)
# chain: MKKVEITIDYVVEGNEEELEKVEKVLKKELEELKKKLESEFNAKTKISVERENGVLTIEVDVITDEKDVDKVIDLALETAKKVSEKTGVKVSVVIGIKEL
# B13: GBRAPL2_54_7387 (protein)
# chain: MKIIEIEIDYIAEGDDETLDKVEKVALEEIEKLKKELKEKYGAETEIEVEREDGVLSVTVTVITKEENVDEVIDLAEETAKEISEKTGIKVSVVIGLKEL
# B14: GBRAPL2_54_7386 (protein)
# chain: MKKVNITIDFVAEGDPETLAKVEEVAEKEIEKMEEELKEKYGAETERSVEREDGVLTVTVDVTVPEEAVDDVIDLALETAERISKETGVKVSVVIGAEEL
# B15: GBRAPL2_54_7388 (protein)
# chain: MKKIRITVDFIAEGNDEELAKVEKVLLEELEKFKKELKEKFNAKTEISVERENGVLTITVDVITEEKDVDEVIDLADEVAKEVEKKTGVKVSVVIGIEEL
# B16: GBRAPL2_54_7389 (protein)
# chain: MKMIEIVIDYIAEGDDEELDKVEEVLLELLEEFKKELKEKYGATVEVSVEREDGVLTVTVTVIVKEEDVDDVIDLADKVAKEVEAKTGVKVSLVIGIKEL
# Biological target: GABARAPL2, P60520
# Assay: median log2 fold change of GCK-ALFA target abundance (FLAG IP / Myc IP barcode read proportion) (log2 ratio); each designed protein is fused to an ALFA-tag nanobody in HEK293 cells to bring the named protein to FLAG-tagged glucokinase (GCK); Myc marks an untargeted standard; higher = target protein stabilised (more abundant)
# Settings: target protein: 3xFLAG-MCP-GCK-ALFA reporter; HEK293 landing pad (RPLP)
# Summary of the method: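 The readout is target abundance, the per-binder median log2 ratio of FLAG to Myc barcode read proportions. It came from HEK293 landing-pad cells carrying a recombined ALFA-nanobody-fused binder library, induced with 2 μg mL^−1 doxycycline and transfected with a plasmid for a FLAG-tagged target and a Myc-tagged standard. After 48 h, lysates were immunoprecipitated with anti-FLAG and anti-Myc, and circular RNA barcodes were reverse transcribed, amplified and sequenced. Each barcode needed a proportion of at least 10^−7 in both replicates and each binder at least 3 barcodes per replicate, a pseudocount of 10^−6 was added, and the replicates were pooled.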
# Sequence of GABARAPL2, P60520 (P60520 whole entry, the tested form may be a part): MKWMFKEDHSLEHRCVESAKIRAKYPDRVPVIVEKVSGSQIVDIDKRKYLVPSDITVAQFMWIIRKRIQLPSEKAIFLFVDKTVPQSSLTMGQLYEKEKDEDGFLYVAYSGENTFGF
row,Binder,median log2 fold change
1,B1,0.121
2,B2,-0.192
3,B3,-0.389
4,B4,-0.212
5,B5,-0.193
6,B6,-0.18
7,B7,0.154
8,B8,-0.111
9,B9,0.0537
10,B10,-0.128
11,B11,0.0324
12,B12,-0.179
13,B13,-0.429
14,B14,-0.458
15,B15,-0.363
16,B16,-0.265
